# Test results: PubChem BioAssay (NCI)
# The panel holds about 83,000 compounds, 20% with a hit somewhere; the sample as a whole holds those more often.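 48-hour exposure, single concentration, 96-well plates; percent growth endpoint where 0 means no net growth. Active: below 10.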 Values without a mark were called inactive. Activity calls are given as the source filed them.
# Assays:
# Assay in all cases: NCI-60 one-dose screen, 48 h (100 = growth as untreated, 0 = no growth, -100 = all killed)
# Details in all cases: 10 µM unless noted
# [1] = test system: DU-145 prostate
# [2] = test system: K-562 leukemia
# [3] = test system: MALME-3M melanoma
# [4] = test system: MDA-MB-231 breast
# [5] = test system: RXF 393 renal
# [6] = test system: SF-268 CNS
# [7] = test system: SF-295 CNS
# [8] = test system: SF-539 CNS
# [9] = test system: UACC-257 melanoma
# [10] = test system: M14 melanoma
# [11] = test system: HCT-15 colon
# [12] = test system: HT29 colon
# [13] = test system: SNB-19 CNS
# [14] = test system: U251 CNS
# [15] = test system: PC-3 prostate
# [16] = test system: SK-MEL-5 melanoma
# [17] = test system: UACC-62 melanoma
# [18] = test system: LOX IMVI melanoma
# [19] = test system: SK-MEL-28 melanoma
# [20] = test system: SNB-75 CNS
Compound,growth [1],growth [2],growth [3],growth [4],growth [5],growth [6],growth [7],growth [8],growth [9],growth [10],growth [11],growth [12],growth [13],growth [14],growth [15],growth [16],growth [17],growth [18],growth [19],growth [20]
CCOC(=O)CC(c1ccccc1)C(C#N)c1ccccc1 (stereo unspecified),104%,108%,90.9%,106%,87.5%,99.4%,110%,109%,94.2%,91.8%,103%,103%,111%,97.6%,89.5%,98.7%,97.3%,103%,95.5%,–
CC1=CC[C@@H]2C(C)(C)C(=O)CC[C@@]2(C)[C@@H]1COc1ccc2ccc(=O)oc2c1,88.3%,60.1%,78%,89.4%,68.6%,86.4%,69%,87.5%,91.4%,89%,78.6%,78.5%,81%,87.5%,58.4%,26.1%,41.9%,87.9%,87.7%,–
CCCC[C@@H](C=O)NC(=O)[C@H](CC(C)C)NC(=O)[C@H](CC(C)C)NC(=O)OCc1ccccc1,-38.2% (active),0.815% (active),-33% (active),-32.3% (active),-63.7% (active),-11.9% (active),-12% (active),-45.7% (active),12.4%,-35.3% (active),–,-19.4% (active),22.1%,5.84% (active),5.37% (active),-71% (active),-38% (active),-65.2% (active),-21.7% (active),-45.1% (active)
Nc1cc(C(=O)O)[nH]c(=S)n1,106%,115%,89.8%,100%,96.9%,98.6%,101%,104%,93.3%,93.7%,101%,101%,–,95%,99.8%,98.8%,95.2%,100%,96.7%,–
O=C1Nc2ccccc2/C1=C/C(=O)c1ccc(N2CCOCC2)cc1,74%,75%,75.9%,88.4%,92.2%,86.5%,99.1%,90.8%,95.7%,99.7%,93%,83.4%,93.9%,81.9%,84.6%,101%,83.2%,88.9%,107%,–
C[C@H]1[C@H](C)CC[C@]2(C(=O)O)CC[C@]3(C)C(=CC[C@@H]4[C@@]5(C)C/C(=C/c6ccco6)C(=O)C(C)(C)[C@@H]5CC[C@]43C)[C@H]12,-73.1% [100 µM] (active),7.11% [100 µM] (active),-86% [100 µM] (active),-81.5% [100 µM] (active),-84% [100 µM] (active),-58.7% [100 µM] (active),-79.4% [100 µM] (active),-80.1% [100 µM] (active),-39.1% [100 µM] (active),-43.6% [100 µM] (active),-71.2% [100 µM] (active),-67.9% [100 µM] (active),-52.6% [100 µM] (active),-64.5% [100 µM] (active),-67.1% [100 µM] (active),-91.7% [100 µM] (active),-94.4% [100 µM] (active),-91.7% [100 µM] (active),-79.2% [100 µM] (active),–
O=C(NNc1ccc(-c2ccccc2)nn1)c1ccccc1,104%,92.2%,100%,97.4%,110%,95%,94.3%,102%,103%,98.8%,103%,107%,95.4%,101%,102%,102%,96.6%,98.9%,105%,–
O=S(=O)(/N=c1/n(-c2ccccc2)nc2n1CCN2C1=NCCN1)c1ccc(-c2ccccc2)cc1,108%,88.6%,112%,86.2%,87.9%,91.7%,97.7%,93.1%,103%,106%,99.4%,100%,97.1%,92.7%,93.8%,90.6%,109%,93%,105%,–
